Unmarked numbers belong to inactive results. The call rests on the fitted dose curve; in most records, active means well fitted activation curve with a large enough effect in the repeat runs; inconclusive means weak or mixed curves; inactive means flat fitted curve, though single readings scatter.

The values below come from PubChem BioAssay (Tox21).
On the % scale 0 is the no-effect control and ±100 the full control effect.

The nature of the assay: Caspase-3/7 induction in CHO-K1 cells by small molecules, qHTS assay (AID 1346980). Further: nearly all actives have a fitted effect of over 15% in size. The following applies: CHO-K1 caspase-3/7 induction, Caspase-Glo luminescence, 17 h; series mostly up to 92.4 µM; caspase-3/7 activation: at the top concentration. From the text: National Center for Advancing Translational Sciences [NCATS]
NIH Chemical Genomics Center [NCGC]
U.S. Environmental Protection Agency [EPA]
National Institutes of Environmental Health Sciences [NIEHS]
National Toxicology Program [NTP]
Apoptosis is a process of programmed cell death and plays a central role in the development of multicellular organisms. It is a highly regulated process and induces cell death by activating caspases, which are the members of cysteine aspartic acid-specific protease (caspase) family. Caspases involved in apoptosis are classified by their mechanism of action as initiator caspases (caspase-2, -8, -9 and -10) and executioner caspases (caspase-3, -6, and -7). Inhibition of apoptosis results in number of cancers, autoimmune diseases, inflammatory diseases and viral infection. To identify small molecule compounds that induce apoptosis, a homogeneous, luminescent Caspase-Glo 3/7 assay was used. Wild type CHO-K1 cells were used to screen Tox21 libraries for identifying caspase-3/7 activity inducers.
CHO-K1 cells were dispensed at 1,500 per well in 5uL of culture medium into white solid bottom 1536-well plates (Corning Life Sciences, Corning, NY) using a Multidrop Combi (Thermo Scientific, Waltham, MA) dispenser. The assay plates were incubated at 37 C and 5% CO2 for 5hr, and then 23nL of compounds dissolved in DMSO and positive control were transferred using a Pintool station (Wako, San Diego, CA). The assay plates were incubated at 37C and 5% CO2 for 17hr. For caspase-3/7 activity read, 4uL of Caspase-Glo 3/7 reagent (Promega Corporation, Madison, WI) was added to each well of the assay plates using Flying Reagent Dispenser (FRD, Aurora Discovery, San Diego, CA) and incubated the assay plates at room temperature for 30min. The luminescence signal was quantified using a ViewLux plate reader (Perkin Elmer, Shelton, CT).
On the technique in general: Quantitative high-throughput screening tests each substance at several concentrations.
`c1ccc2cnncc2c1`: the “caspase-3/7 activation” value was 3.97%. The value for `Cc1onc(-c2ccccc2)c1-c1ccc(S(N)(=O)=O)cc1` was 0.204% [at 42.5 µM]; that for `Cc1nccn1CC1CCc2c(c3ccccc3n2C)C1=O` (stereo not given) was 1.97% [at 42.5 µM].

Regarding `C=CCn1c(=O)n([C@@H]2O[C@H](CO)[C@@H](O)[C@H]2O)c2nc(N)[nH]c(=O)c21`, the “caspase-3/7 activation” value was 0.403% [at 42.5 µM]. The result for `CCCCCCCCCCCCCCCCCC(=O)OCCCCCCCCCCCCCC(C)C` reads 0.54%; that for `CCCCc1ccc(N)cc1`, 0.281%.

As to `CC1=CCC2C(C1)C2(C)C` (stereo not given), the “caspase-3/7 activation” value was -0.484%. The value for `CCCc1ccc(N)cc1` was 2.6%; that for `CN(C)CCOC(c1ccc(Cl)cc1)c1ccccn1` (stereo not given) was 0.0042% [at 42.5 µM]. The result for `C=CCSCC1Nc2cc(Cl)c(S(N)(=O)=O)cc2S(=O)(=O)N1` (stereo not given) reads -0.02% [at 42.5 µM]; that for `O=C(O)C(O)[C@H](O)[C@@H](O)[C@H](O)[C@H](O)CO` (stereo not given in full), 0.686%. The result for `CN(C)C(=O)Nc1ccccc1` reads -0.387%; that for `OCC(CO)(CO)COCC(CO)(CO)CO`, 0.497%; that for `C=C(C)C1CC=C(C)C(O)C1` (stereo not given), -0.239%. Regarding `CCCC(C)C(=O)O` (stereo not given), the “caspase-3/7 activation” value was 0.413%.

As for `Cn1cnc2c(=O)[nH]c(N)nc21`, the “caspase-3/7 activation” value was -0.868%. As for `CC12CCC(CC1=O)C2(C)C` (stereo not given), the “caspase-3/7 activation” value was -0.734%. The value for `Nc1ncnc2c1ncn2Cc1c(F)cccc1Cl` was -0.605% [at 42.5 µM]; that for `CCCCCCC(CCCCCCCCCCC(=O)OCC(COC(C)=O)OC(C)=O)OC(C)=O` (stereo not given) was -0.0042% [at 42.5 µM]. The result for `CCc1cc(S(=O)(=O)O)c2cc(C(C)C)cccc1-2` reads 0.758% [at 42.5 µM]; that for `OC1OC[C@@H](O)[C@H](O)[C@H]1O` (stereo not given in full), -0.506%. Take `OCc1ccccn1`: the “caspase-3/7 activation” value is 1.36% [at 42.5 µM]. The value for `CCCCCCOC(=O)c1ccccc1O` was -1.31%; that for `O=C(CCOCCOCCOCCOCCC(=O)Nc1c(I)cc(I)c(C(=O)O)c1I)Nc1c(I)cc(I)c(C(=O)O)c1I` was -0.0506% [at 42.5 µM]. On to `O=C(O)c1ccc[n+]([O-])c1`, for which the “caspase-3/7 activation” value was -0.0123% [at 42.5 µM]. For the compound `COc1ccc2cc(C=O)ccc2c1`, the “caspase-3/7 activation” value was -0.498% [at 42.5 µM]. The result for `OCCN1C[C@H](O)[C@@H](O)[C@H](O)[C@H]1CO` reads -0.303% [at 42.5 µM]; that for `Nc1cc(C(Cl)=C(Cl)Cl)c(S(N)(=O)=O)cc1S(N)(=O)=O`, -0.169% [at 42.5 µM]. The result for `CCn1c(=O)c2c(nc(/C=C/c3ccc(OC)c(OC)c3)n2C)n(CC)c1=O` reads -1% [at 42.5 µM]; that for `CCO[Si](C)(OCC)OCC`, -0.003%. Regarding `C1COCCO1`, the “caspase-3/7 activation” value was 0.528%. Regarding `CC(C)(O)Cc1ccccc1`, the “caspase-3/7 activation” value was 0.277%. Take `CCN1CCCC(OC(=O)C(c2ccccc2)c2ccccc2)C1` (stereo not given): the “caspase-3/7 activation” value was 0.337% [at 42.5 µM].

Regarding `CCCCC1CCCCC(=O)O1` (stereo not given), the “caspase-3/7 activation” value is -0.159%. As for `O=[N+]([O-])c1ccc(CCO)cc1`, the “caspase-3/7 activation” value is 1.36%. The result for `CCCCCOC(=O)Nc1nc(=O)n([C@@H]2O[C@H](C)[C@@H](O)[C@H]2O)cc1F` reads 0.556% [at 42.5 µM].

Regarding `C[C@H]1O[C@@H](n2cc(F)c(=O)[nH]c2=O)[C@H](O)[C@@H]1O`, the “caspase-3/7 activation” value was -0.917% [at 42.5 µM]. Turning to `C=C(C)C(=O)OCCCCCCCCCCCCCCCCCC`, the caspase-3/7 activation was 0.453% [at 19 µM].

With `CC(=O)NC(Cc1ccccc1)C(=O)O` (stereo not given), the “caspase-3/7 activation” value is -0.666% [at 42.5 µM].

For `CCC(C)(C)C1CCC(OC)CC1` (stereo not given), the “caspase-3/7 activation” value is 0.276%.
